Bioassay records: PubChem BioAssay, several laboratories
CYP2C9 activ = activators of human CYP2C9; activation factor at 5 µM; AID 1024; P11712; 1.4% of 96,000 active; recombinant CYP2C9, luciferin-H conversion, luminescence; active compounds read high; factor 1 = untreated enzyme, 0 = blocked;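 active = activation factor of 2 or more for CYP2C9 at a 5 µM dose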
sEH activator = activators of human soluble epoxide hydrolase; P34913; purified human sEH enzymatic activity, activator screen; activation, % at 2 µM; 0.04% of 91,000 active; AID 717; in the data active = activation above about 37%
Target sequence (P34913 whole entry, looked up): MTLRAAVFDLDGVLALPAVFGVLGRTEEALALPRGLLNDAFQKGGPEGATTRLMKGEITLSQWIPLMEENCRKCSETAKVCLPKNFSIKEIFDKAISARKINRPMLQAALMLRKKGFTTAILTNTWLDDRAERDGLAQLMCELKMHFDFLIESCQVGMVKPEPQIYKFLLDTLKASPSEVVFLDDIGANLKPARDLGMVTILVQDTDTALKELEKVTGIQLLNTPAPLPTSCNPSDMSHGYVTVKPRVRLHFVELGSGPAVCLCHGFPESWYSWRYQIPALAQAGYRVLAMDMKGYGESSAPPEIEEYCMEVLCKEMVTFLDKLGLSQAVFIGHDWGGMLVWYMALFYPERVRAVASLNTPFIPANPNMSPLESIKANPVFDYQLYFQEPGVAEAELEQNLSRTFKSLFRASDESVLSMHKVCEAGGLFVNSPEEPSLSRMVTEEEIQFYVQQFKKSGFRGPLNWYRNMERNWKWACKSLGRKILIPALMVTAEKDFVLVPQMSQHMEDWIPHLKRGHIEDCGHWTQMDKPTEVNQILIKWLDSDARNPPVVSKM
CYP2C19 act = cytochrome P450 2C19 (human) activation | recombinant CYP2C19, luciferin-H EGE luminescence; active compounds read high; 0 = fully inhibited enzyme, 1 = untreated enzyme | activation factor at 5 µM | 96,000 tested, under 10 active;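 active = activation factor of at least 2 at 5 µM in the primary screen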
CYP2C9 inhib = blocks human cytochrome P450 2C9; inhibition, % at 5 µM; 20% of 96,000 active; CYP2C9 Supersomes, luciferin-H conversion, luminescence; P11712; AID 777;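 active = blocking of liver enzyme CYP2C9 beyond about 50% at 5 µM, limit read from the data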
sEH inh = inhibitors of human soluble epoxide hydrolase. P34913. recombinant human sEH enzymatic activity assay. inhibition, % at 2 µM. 0.34% of 91,000 active; in the data active = inhibition above about 80%
CYP2C19 inhib = blocks human cytochrome P450 2C19. CYP2C19 Supersomes, luciferin-H EGE luminescence, 30 min. 21% of 96,000 active. P33261. inhibition, % at 5 µM;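 active = CYP2C19 inhibition above a set limit at 5 µM in the primary screen, cut at about 50% in these data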
A number is an active result; . = inactive; / = no result given. In the library only some 27% were active in any assay of this set; here they are far more common.

SMILES | CYP2C9 activ | sEH activator | CYP2C19 act | CYP2C9 inhib | sEH inh | CYP2C19 inhib
C=CCOC(=O)C1=C(C)NC(SCC(=O)OCC)=C(C#N)C1c1ccc(O)c(OC)c1 (stereo not drawn) | . | / | . | 100 | / | 99
CSc1nc(N2CCOCC2)c2c(c1C#N)CC(C)(C)OC2 | . | . | . | 97 | . | 61
Cc1cccc(NC(=S)NC(=O)/C=C/c2ccco2)n1 | . | . | . | 54.8 | . | .
CCOC(=O)C1CCCN(CC(O)COc2ccc(OC)cc2C(C)(C)C)C1 (stereo not drawn) | . | . | . | 56 | . | .
CC(=O)N1CCc2cc(S(=O)(=O)NC(CC(C)C)C(=O)N3CCn4c3nc3ccccc34)ccc21 (stereo not drawn) | . | . | . | 56.7 | . | 50.7
COc1cc(NC(=O)CS(=O)(=O)c2ccc(C)cc2)cc(OC)c1OC | . | . | . | . | . | 73
Cc1csc(SCC(=O)Nc2ccc(S(=O)(=O)N3CCCC3)cc2)n1 | . | . | . | 93.6 | . | 64.9
Cc1ccc(NC(=O)CCn2c(=O)oc3ccccc32)cc1 | . | / | . | . | / | .
Cc1cccc(NC(=O)CSc2nnc(-c3ccco3)o2)c1C | . | . | . | . | . | .
COC(=O)c1nc2nc(C)cc(=O)n2[nH]1 | . | . | . | . | . | .
CCOC(=O)c1c(C)nc2c(c1-c1cc(OC)c(OC)c(OC)c1)C(=O)c1ccccc1-2 | . | . | . | . | . | .
O=c1[nH]c(N2CCCCC2)nc2c1CCCC2 | . | . | . | . | . | .
COc1ccccc1NC(=O)C1=C(C)NC(=O)NC1c1cccc(OC)c1OC (stereo not drawn) | . | . | . | . | . | .
Clc1ccc(OCc2nc(-c3ccccn3)no2)c(Br)c1 | . | . | . | . | . | .
Cn1c(/C(C#N)=C(\O)COc2ccc3ccccc3c2)nc2ccccc21 | . | / | . | . | / | .
CC1CCN(c2ccccc2NC(=S)NC(=O)c2ccco2)CC1 | / | . | / | / | . | /
Cn1c(CN2CCC(C(N)=O)CC2)c(C#N)c2ccccc21 | / | . | / | / | . | /
COc1ccc(Cl)cc1NC(=O)c1c(-c2ccccc2)noc1C | . | . | . | . | . | .
O=C(NCCN1CCOCC1)C1CCN(Cc2ccccc2O)CC1 | . | . | . | . | . | .
O=C(NC1CCCCC1)c1ccc(S(=O)(=O)N2CCCCC2)cc1 | / | . | / | / | . | /
COc1ccc(N=C2SC(C(=O)O)CC(=O)N2Cc2ccc(OC)c(OC)c2)cc1 (stereo not drawn) | . | . | . | . | . | .
CCN(CC(=O)Nc1ccc(OC)c(OC)c1)S(=O)(=O)c1ccc(C)cc1 | . | . | . | . | . | .
COc1ccc(OC)c(-n2nnnc2SCC(=O)NCc2ccc3c(c2)OCO3)c1 | . | . | . | 60 | . | 81
Cc1ccc(S(=O)(=O)C2(C(=O)O)CCCC2)cc1C | . | / | . | . | / | .
Cc1ccc2c(c1)nnn2C1CCN(CC(=O)NCCc2ccccc2)CC1 | . | . | . | . | . | 52
SMILES | CYP2C9 activ | sEH activator | CYP2C19 act | CYP2C9 inhib | sEH inh | CYP2C19 inhib
O=C(Cc1ccccc1)N/N=C/c1ccc(OCC(=O)Nc2ccccc2)cc1 | . | . | . | . | . | .
NC(=O)c1sc2nc3c(c(-c4ccc(Cl)cc4)c2c1N)CCCC3 | . | . | . | . | . | .
O=C(Cc1ccc(-n2c(=S)[nH]c3ccccc3c2=O)cc1)N1CCC(N2CCCCC2)CC1 | . | . | . | 92 | . | .
COc1ccc(N2CCN(c3nc4c(c(=O)n(C)c(=O)n4C)n3Cc3ccccc3)CC2)cc1 | . | . | . | 68 | . | .
COC(=O)c1ccc(COc2nc(C)cc(C)c2C#N)o1 | . | . | . | . | . | 70
O=C(c1ccc2c(c1)OCO2)N(Cc1ccco1)C1(C(=O)NC2CCCCC2)CCCCC1 | . | . | . | . | . | 59
O=C(CCCSc1nnc(SCCCC(=O)c2ccc(F)cc2)s1)c1ccc(F)cc1 | . | . | . | 76 | . | 56
O=C(CCCCCCN1C(=O)c2ccccc2C1=O)Nc1nccs1 | / | . | / | / | . | /
CC(C)CCn1c(SCC(=O)c2ccccc2)nc2c1c(=O)[nH]c(=O)n2C | . | . | . | 73 | . | .
Cc1cc(C)c2c(=O)[nH]c(SCC(=O)NCc3ccccc3)nc2n1 | . | . | . | . | . | .
C=CCOC(=O)N1CCN(c2cccc(C(F)(F)F)c2)CC1 | . | . | . | 80 | . | 96
Cc1ccc(C(=O)OCC(=O)Nc2ccccc2N2CCOCC2)cc1 | / | . | / | / | . | /
COc1ccc(C)cc1S(=O)(=O)Nc1cccc(Cl)c1 | . | . | . | . | . | .
COc1ccc(F)cc1S(=O)(=O)N1CC(C)CC(C)C1 (stereo not drawn) | . | . | . | . | . | 65
c1ccc(CNc2c3c(nc4ncnn24)CCCC3)nc1 | . | . | . | . | . | .
CCOc1cc(C)c(C(C)C)cc1S(=O)(=O)NCc1ccccn1 | . | . | . | . | . | .
O=C(Nc1ccc(Cl)cc1)N1CCN(c2ccccc2)CC1 | / | . | / | / | . | /
Cc1oc(-c2ccccc2F)nc1CS(=O)(=O)CC(=O)N1CCN(c2ccccc2)CC1 | . | . | . | 65 | . | 60
O=C(CCCSc1nc(-c2ccco2)cc(C(F)(F)F)n1)NCc1cccs1 | . | . | . | 80 | . | .
COc1ccccc1CNC(=O)CNCC1CCCO1 (stereo not drawn) | . | / | . | . | / | .
C=CCOC(=O)C1=C(C)NC(SCC(=O)Nc2nccs2)=C(C#N)C1c1cccs1 (stereo not drawn) | . | . | . | . | . | .
CCOc1cccc(N(C(=O)Cc2cccs2)C(C(=O)NC2CCCCC2)c2cccn2C)c1 (stereo not drawn) | / | . | / | / | . | /
O=C(CSc1nnnn1-c1ccccc1)NCc1cccs1 | . | . | . | . | . | 83
O=C(CCCCCN1C(=O)c2ccccc2C1=O)NC1CCCC1 | . | . | . | 89 | . | 78
C=CCn1c(SCC(=O)OCC)nc2cc(C(=O)NCc3ccco3)ccc2c1=O | . | . | . | 54 | . | .
SMILES | CYP2C9 activ | sEH activator | CYP2C19 act | CYP2C9 inhib | sEH inh | CYP2C19 inhib
O=C(CNS(=O)(=O)c1ccc2ccccc2c1)OCC(=O)c1ccc(Br)s1 | 2.3 | . | . | . | . | .
CC1=C(C(=O)Nc2cccnc2)C(c2ccc(C(C)C)cc2)n2ncnc2N1 (stereo not drawn) | / | . | / | / | . | /
COc1ccccc1N1CCN(S(=O)(=O)c2cccc(F)c2)CC1 | . | . | . | 89.1 | . | 96.5
Cc1ccc2c(c1)nnn2C1CCN(CC(=O)Nc2ccccc2N2CCOCC2)CC1 | . | . | . | 75 | . | 71
Cc1ccc(CNS(=O)(=O)N(C)C)cc1 | . | . | . | . | . | 62
OCCNc1nc(SCc2ccccc2)nc2sc3c(c12)CCC3 | . | . | . | 68 | . | .
